Screening results (PubChem)
PLC-beta3 inh = inhibitors of human phospholipase C beta3; Q01970; Purified PLC-beta3, fluorogenic substrate, fluorescence; inhibition, % at 12.2 µM; 370,000 tested, 0.18% active; AID 720704; in the data active = inhibition above about 11%
Target sequence (Q01970 whole entry, looked up): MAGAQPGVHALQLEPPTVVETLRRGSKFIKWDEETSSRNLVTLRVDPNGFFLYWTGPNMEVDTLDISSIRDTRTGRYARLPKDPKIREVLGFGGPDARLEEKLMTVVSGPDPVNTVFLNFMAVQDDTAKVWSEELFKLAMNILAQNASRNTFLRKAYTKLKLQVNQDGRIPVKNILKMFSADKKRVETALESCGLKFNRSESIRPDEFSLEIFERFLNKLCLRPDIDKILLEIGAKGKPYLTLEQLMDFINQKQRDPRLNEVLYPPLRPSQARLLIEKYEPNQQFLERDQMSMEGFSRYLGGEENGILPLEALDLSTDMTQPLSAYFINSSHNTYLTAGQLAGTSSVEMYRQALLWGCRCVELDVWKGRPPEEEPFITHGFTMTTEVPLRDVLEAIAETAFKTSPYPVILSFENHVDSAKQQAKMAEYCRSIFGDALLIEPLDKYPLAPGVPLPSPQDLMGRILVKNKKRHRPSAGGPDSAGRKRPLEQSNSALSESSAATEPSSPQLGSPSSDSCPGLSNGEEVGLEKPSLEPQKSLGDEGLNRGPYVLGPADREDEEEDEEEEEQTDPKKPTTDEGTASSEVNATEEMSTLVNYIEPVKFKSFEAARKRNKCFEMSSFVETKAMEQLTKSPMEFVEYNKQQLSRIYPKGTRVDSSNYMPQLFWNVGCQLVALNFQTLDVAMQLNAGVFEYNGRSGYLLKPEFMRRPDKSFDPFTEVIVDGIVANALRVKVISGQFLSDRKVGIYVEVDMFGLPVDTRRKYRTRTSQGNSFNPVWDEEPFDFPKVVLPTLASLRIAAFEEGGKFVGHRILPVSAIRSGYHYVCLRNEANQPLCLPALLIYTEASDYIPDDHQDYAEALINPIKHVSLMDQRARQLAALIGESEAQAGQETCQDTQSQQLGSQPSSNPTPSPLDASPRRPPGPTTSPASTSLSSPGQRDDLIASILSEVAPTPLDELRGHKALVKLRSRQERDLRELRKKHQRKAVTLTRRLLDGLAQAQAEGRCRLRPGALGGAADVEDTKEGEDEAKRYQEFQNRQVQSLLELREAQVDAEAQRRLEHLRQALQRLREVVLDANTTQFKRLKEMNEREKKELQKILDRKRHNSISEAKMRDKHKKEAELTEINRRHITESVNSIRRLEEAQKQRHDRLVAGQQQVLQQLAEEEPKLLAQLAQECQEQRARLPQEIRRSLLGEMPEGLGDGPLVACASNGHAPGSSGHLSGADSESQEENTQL
PLC-gamma1 inh = inhibitors of human phospholipase C gamma1; inhibition, % at 12.2 µM; purified PLC-gamma1, fluorogenic substrate, fluorescence; 370,000 tested, 0.84% active; AID 720700; in the data active = inhibition above about 9.5%
ADAM17 inh = inhibits human ADAM17; recombinant ADAM17, EDANS/DABCYL FRET peptide cleavage; inhibition, % at 6.95 µM; 370,000 tested, 0.83% active; AID 720648;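 active = inhibition above the mean of compounds lying between control limits plus 3 SD, set per campaign, cut at about 8.5% in these data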
proKLK7 act = activators of human kallikrein-7 zymogen. P49862. purified proKLK7, EDANS-DABCYL substrate fluorescence; 100% is mature enzyme control, 0% vehicle. activation, % at 7 µM. 370,000 tested, 0.9% active. AID 652039;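 active = activation above the mean of all tested compounds plus 3 SD, computed per campaign excluding outliers beyond control limits, cut at about 13% in these data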
HGIII-sPLA2 inh = Inhibits HGIII-sPLA2 liposome hydrolysis, primary screen | Q9NZ20 | QFRET BODIPY PC-A2 liposome hydrolysis, fluorescence | inhibition, % at 12.2 µM | 370,000 tested, 0.56% active;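 active = inhibition above mean plus 3 SD of compounds lying within the high and low control bounds, cut at about 19% in these data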
ADAM10 inh = inhibitors of human ADAM10. O14672. recombinant ADAM10, EDANS/DABCYL FRET peptide cleavage, 3 h. inhibition, % at 7 µM. 370,000 tested, 0.62% active. AID 720582;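 active = inhibition above a per-campaign cutoff equal to the mean of compounds falling between control-based bounds plus 3 SD, cut at about 20% in these data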
sPLA2 confirm = human GIII-sPLA2 inhibition, confirmation | AID 743280 | shares compounds with HGIII-sPLA2 inh | recombinant hGIII-sPLA2, BODIPY PC-A2 QFRET fluorescence | inhibition, % at 12.2 µM | 2,000 tested, 34% active;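 active = mean inhibition across triplicates above the hit cutoff set in the earlier primary screen, cut at about 19% in these data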
535nm interf = 535nm fluorescence interference, HGIII-sPLA2 counter-screen. shares compounds with HGIII-sPLA2 inh. inhibition, % at 12.2 µM. AID 743282. BODIPY FL product fluorescence interference, QFRET. 2,000 tested, 8.5% active;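 active = average inhibition above the solvent-only control mean plus 3 SD, cut at about 6% in these data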
BODIPY interf DR = counter-screen for HGIII-sPLA2 inhibitors: 535nm fluorescence interference, dose response. IC50, µM. BODIPY FL product fluorescence interference, cell-free. shares compounds with HGIII-sPLA2 inh. 240 tested, under 10 active;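 active = IC50 at or below 10 µM; inactive = IC50 above 10 µM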
A number is an active result; n = inactive; x = not tested or not shown. Rows were chosen to be rich in hits. Some 3.4% of all compounds tested hit in one or more screens of this group.

SMILES | PLC-beta3 inh | PLC-gamma1 inh | ADAM17 inh | proKLK7 act | HGIII-sPLA2 inh | ADAM10 inh | sPLA2 confirm | 535nm interf | others
CC(C)CNc1nc(SCC(=O)Nc2ccccc2)nc(N2CCOCC2)n1 | n | n | n | n | n | n | x | x
O=C(NNC(=S)Nc1ccc(Br)cc1)c1ccccc1Br | n | n | n | n | 35 | n | 26 | 8.2
CSCCC(NC(=O)COc1ccccc1)C(=O)N(C)CC(=O)Nc1c(C)cccc1C (centres undefined) | n | n | n | n | 21 | n | n | n
COc1cccc(-n2c(N)c(C#N)c3ccc([N+](=O)[O-])cc3c2=O)c1 | n | n | n | n | 25.8 | n | n | n
CC(C)Oc1ccc(CSC(=N)N)cc1 | n | n | n | n | 29 | n | n | n
C[C@H]1CNC(=O)c2c(C(=O)N3CCN(c4ccccc4)CC3)ncn21 | n | n | n | n | n | n | x | x
C/C(=N\NC(=S)NC(C)C)c1ccc(Cl)c([N+](=O)[O-])c1 | n | n | n | n | 20 | n | 19 | n
CCc1ccc(NC(=O)NNC(=O)c2ccc3ccccc3c2O)cc1 | n | n | n | n | 32 | n | 25 | n
COc1ccc(Oc2c(C)oc3c(CN4CCOCC4)c(O)ccc3c2=O)cc1 | n | n | n | n | n | n | x | x
O=C1C(=O)N(Cc2ccc(-c3ccccc3)cc2)c2ccc(OC(F)(F)F)cc21 | n | n | n | x | 26 | n | 34 | n | BODIPY interf DR=n
Cn1c(SCC(=O)NCC2COc3ccccc3O2)nnc1C(F)(F)F (centres undefined) | n | n | n | n | n | n | x | x
O=C(c1cc2ccccc2oc1=O)N1CCCCCCC1 | n | n | n | n | n | n | x | x
COc1ccc(C(=O)Cc2ccccc2)cc1OC | n | n | n | n | n | n | x | x
CC(C)N1CCC(N2CCN(C/C=C/c3ccc(F)cc3)CC2CCO)CC1 (centres undefined) | n | n | n | n | 19.9 | n | n | n
CCCC[n+]1ccn(-c2nc3ccccc3nc2[N-]S(=O)(=O)c2ccc(Br)cc2)c1 | n | n | n | n | 20.8 | n | n | n
CCOc1ccc(C2CC(c3ccc(CC)cc3)Nc3nc(N)nn32)cc1 (centres undefined) | n | n | n | n | 21.6 | n | n | n
CN=c1scc(-c2cccs2)n1/N=C/c1ccc(O)c(O)c1O | n | n | n | n | n | n | x | x
CNC(=S)N1CCN(c2nc(-c3ccc(F)cc3)cs2)CC1 | n | n | n | n | 20 | n | n | n
CC1(C)CC(=O)C(Sc2ccccc2)=C(O)C1 | n | n | n | n | n | n | x | x
COc1ccc(/C=C(\C#N)c2nc3ccc(C)cc3[nH]2)cc1Oc1ccc(C(F)(F)F)cc1[N+](=O)[O-] | n | n | n | n | 19.7 | n | n | n
CN(C(=O)c1ccncc1)C1CCCCC1 | n | n | n | n | n | n | x | x
O=c1oc2ccccc2cc1-c1csc(NN=C2CCCC2)n1 | n | n | n | n | 20.1 | n | n | n
COc1ccc(C(=O)NC2CCc3ccccc32)cc1OC1CCN(C(C)=O)CC1 (centres undefined) | n | n | n | n | n | n | x | x
N#CCC(CNc1ncc(C(F)(F)F)cc1Cl)OC(=O)c1c(F)cccc1F (centres undefined) | n | n | n | n | n | n | x | x
Cc1ccc(C)c(NC(=S)Nc2ncccc2C)c1 | n | n | n | n | 19.5 | n | n | n
SMILES | PLC-beta3 inh | PLC-gamma1 inh | ADAM17 inh | proKLK7 act | HGIII-sPLA2 inh | ADAM10 inh | sPLA2 confirm | 535nm interf | others
OCC(CCc1c[nH]c2ccccc12)c1c[nH]c2ccccc12 (centres undefined) | n | n | n | n | 35 | n | n | 10
O=C1c2ccccc2C(=O)N1c1cccc2cccnc12 | n | n | n | n | 22.3 | n | n | n
CCN(CC)c1ccc(NC(=O)CN2C(=O)CSc3ncccc32)c(C)c1 | n | n | n | n | n | n | x | x
C[C@@H]1CN([C@@H](C)CO)C(=O)CCCn2nncc2CO[C@H]1CN(C)CC1CC1 | n | n | n | n | n | n | x | x
O=[N+]([O-])c1ccccc1/C=N/n1c(-c2ccccc2)n[nH]c1=S | n | n | n | n | 20 | n | 29 | n
COC(=O)[C@]12C[C@H](CC(=O)NCc3cccc(C(F)(F)F)c3)C(=O)N(Cc3ccccc3)C1=C[C@H](C(C)C)O[C@@H]2C1CC1 | n | n | n | n | n | n | x | x
O=C(NCC(c1cccs1)N1CCOCC1)c1cc([N+](=O)[O-])ccc1Cl (centres undefined) | n | n | n | n | 19.4 | n | n | n
Cc1cccc(/C=N\NC(=O)c2ccc(Cl)cc2)c1O | n | n | n | n | 37 | n | 22 | n
COc1ccc(-c2c(C#N)c(SCC(N)=O)nc3c2CCCC3)cc1 | n | n | n | n | 20 | n | 20 | n
c1ccc(CSc2ccc(-c3ccc4c(c3)OCO4)nn2)cc1 | n | n | n | n | 22.8 | n | n | n
O=C(NNC(=S)Nc1ccc(Cl)cc1Cl)c1ccc(N2CCOCC2)c([N+](=O)[O-])c1 | n | n | n | n | 24.1 | n | 28.4 | 12.4
COc1ccc(NC(=O)C2Cc3cc(S(=O)(=O)N4CCCCC4)ccc3N2C(C)=O)cc1Cl (centres undefined) | n | n | n | n | n | n | x | x
O=C(NNC(=S)Nc1ccc(Br)cc1)c1ccccc1 | n | n | n | n | 20 | n | 22 | 6.7
O=C(Cc1cnn(-c2ccccc2)c1)c1ccc(O)c(O)c1O | n | n | n | n | 24.1 | n | n | n
CCN(CC)c1ccc(C(=C2C=CC(=[N+](CC)CC)C=C2)c2ccccc2)cc1 | n | n | n | n | 63 | n | 75 | n
CCC(=O)NNc1nc2c(C)cc(C)cc2s1 | n | n | n | n | n | n | x | x
CCOC(=O)[C@H]1[C@H]2COc3cc(OC)ccc3[C@@H]2N2C(=O)c3cc(F)c(F)cc3NC(=O)[C@@]12C | n | n | n | n | 24.7 | n | 19.5 | n
N#CC1(NC(=O)CSc2nnc(-c3ccccc3F)n2N)CCCCC1 | n | n | n | n | n | n | x | x
Cc1ccc2sc(C)[n+](CCC(C)S(=O)(=O)[O-])c2c1 (centres undefined) | n | n | n | n | 20 | n | n | n
COc1cc(NC(=S)Nc2ncccc2C)cc(OC)c1OC | n | n | n | n | n | n | x | x
